Reference: ChEMBL document CHEMBL3433997, “St. Jude Leishmania screening dataset” (2016)

How the values were obtained:
Format in all cases: functional
[1] = target: Solute carrier family 2, facilitated glucose transporter member 1 (Homo sapiens) (UniProt P11166); assay: ST_JUDE_LEISH: Cytotoxicity at 2uM final concentration against transgenic Leishmania Mexicana promastigotes LmGLUT1 that are glucose transport deficient and complemented with the human glucose transporter GLUT1. Activity is measured by DNA content using SYBR green in vitro
Chain of Solute carrier family 2, facilitated glucose transporter member 1 (Homo sapiens) (P11166 whole entry): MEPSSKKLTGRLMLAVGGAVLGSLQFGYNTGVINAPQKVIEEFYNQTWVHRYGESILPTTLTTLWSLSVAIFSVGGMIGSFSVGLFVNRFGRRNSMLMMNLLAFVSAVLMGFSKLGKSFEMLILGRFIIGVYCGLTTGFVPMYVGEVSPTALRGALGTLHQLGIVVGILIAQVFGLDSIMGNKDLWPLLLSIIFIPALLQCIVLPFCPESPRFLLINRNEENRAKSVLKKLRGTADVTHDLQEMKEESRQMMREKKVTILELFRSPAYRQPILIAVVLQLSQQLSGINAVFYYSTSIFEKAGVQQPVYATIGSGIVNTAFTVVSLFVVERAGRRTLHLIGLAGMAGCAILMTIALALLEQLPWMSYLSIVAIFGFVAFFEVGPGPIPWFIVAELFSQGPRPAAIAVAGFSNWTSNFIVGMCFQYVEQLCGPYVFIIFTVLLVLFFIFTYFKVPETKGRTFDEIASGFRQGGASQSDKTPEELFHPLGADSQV

[2] = target: Hexose transporter 1 (Plasmodium falciparum) (UniProt O97467); assay: ST_JUDE_LEISH: Cytotoxicity at 2uM final concentration against transgenic Leishmania Mexicana promastigotes LmPfHT that are glucose transport deficient and complemented with the Plasmodium falciparum hexose transporter. Activity is measured by DNA content using SYBR green in vitro
[3] = target: Glucose transporter (Leishmania mexicana) (UniProt O61059); assay: ST_JUDE_LEISH: Cytotoxicity at 2uM final concentration against transgenic Leishmania Mexicana promastigotes LmGT2 that are glucose transport deficient and complemented with the L. Mexicana glucose transporter 2. Activity is measured by DNA content using SYBR green in vitro

Cc1cccc2nc(-c3cccc(-c4cccc(CNCCCN5CCCC5=O)c4)c3)[nH]c12
inhibition [1]: -0.74% | inhibition [2]: -0.59% | inhibition [3]: -1.17%

Cc1cccc(CNc2nc(C)cc(NCCC(=O)NCc3cccc(F)c3)n2)c1
inhibition [1]: 7.68% | inhibition [2]: 7.53% | inhibition [3]: 4.51%

COc1ccc(CNCc2ccc(-c3ccc(-c4nc5cccc(C)c5[nH]4)cc3)cc2)cc1
inhibition [1]: 18.1% | inhibition [2]: 17.2% | inhibition [3]: 10.3%

COc1ccc2nccc([C@@H](O)CN3CCC(NCCOc4ccccc4C#N)CC3)c2c1
inhibition [1]: 4.87% | inhibition [2]: 2.43% | inhibition [3]: 6.46%

O=C(NC1CCN(c2ccnc3cc(Cl)ccc23)C1)c1ccc(F)cc1 (centres undefined)
inhibition [1]: 2.4% | inhibition [2]: 2.61% | inhibition [3]: 4.18%

COCCCN=C(S)NN=C(C)c1ccccn1
inhibition [1]: 0.61% | inhibition [2]: -0.03% | inhibition [3]: 0%

COc1cc(NC(=O)N2CCc3ccc(OCCN4CCCCC4)cc32)cc(C(F)(F)F)c1
inhibition [1]: 0.69% | inhibition [2]: 1.18% | inhibition [3]: 3.59%

C(=NN=c1cc(-c2ccccc2)[nH]c2ccccc12)c1cccnc1
inhibition [1]: 15.1% | inhibition [2]: 11.7% | inhibition [3]: 6.62%

COc1ccc2nccc([C@@H](O)CN3CCC(NCCOc4cccc(C(F)(F)F)c4)CC3)c2c1
inhibition [1]: 9.63% | inhibition [2]: 12.5% | inhibition [3]: 0.73%

CCc1cc(CNC2CCN(CCc3c(F)cnc4ccc(OC)nc34)CC2)cc2c1OCCO2
inhibition [1]: 23.9% | inhibition [2]: 34.5% | inhibition [3]: 19.9%

COc1ccc(-c2nc3c(N)nc(N)nc3nc2C(C)C)cc1
inhibition [1]: 15.6% | inhibition [2]: 30.7% | inhibition [3]: 21.4%

Cc1cc(N[C@@H](Cc2ccccc2)C(=O)NC2CCCC2)nc(NCCc2cccs2)n1
inhibition [1]: 1.27% | inhibition [2]: 2.88% | inhibition [3]: 1.56%

CC(C)N(CCOc1ccc2c(c1)N(C(=O)Nc1ccc(Cl)c(Cl)c1)CC2)C(C)C
inhibition [1]: -0.91% | inhibition [2]: 0.27% | inhibition [3]: -4.18%
